# Source: PubChem
# TRPV1 ag = HTS Assay for Compounds that Act as Agonists of the Vanilloid Receptor 1. 320,000 compounds, 0.19% hits. AID 540275, 2011. TRPV1-expressing cells, Fluo-8 calcium influx, agonist mode. Transient receptor potential cation channel subfamily V member 1 (Homo sapiens), Q8NER1. activation, % at 8.33 µM; in the data active = activation above about 80%; inconclusive = between about 30% and that limit; also: 0% is about no effect
# Target sequence (Q8NER1 whole entry, looked up): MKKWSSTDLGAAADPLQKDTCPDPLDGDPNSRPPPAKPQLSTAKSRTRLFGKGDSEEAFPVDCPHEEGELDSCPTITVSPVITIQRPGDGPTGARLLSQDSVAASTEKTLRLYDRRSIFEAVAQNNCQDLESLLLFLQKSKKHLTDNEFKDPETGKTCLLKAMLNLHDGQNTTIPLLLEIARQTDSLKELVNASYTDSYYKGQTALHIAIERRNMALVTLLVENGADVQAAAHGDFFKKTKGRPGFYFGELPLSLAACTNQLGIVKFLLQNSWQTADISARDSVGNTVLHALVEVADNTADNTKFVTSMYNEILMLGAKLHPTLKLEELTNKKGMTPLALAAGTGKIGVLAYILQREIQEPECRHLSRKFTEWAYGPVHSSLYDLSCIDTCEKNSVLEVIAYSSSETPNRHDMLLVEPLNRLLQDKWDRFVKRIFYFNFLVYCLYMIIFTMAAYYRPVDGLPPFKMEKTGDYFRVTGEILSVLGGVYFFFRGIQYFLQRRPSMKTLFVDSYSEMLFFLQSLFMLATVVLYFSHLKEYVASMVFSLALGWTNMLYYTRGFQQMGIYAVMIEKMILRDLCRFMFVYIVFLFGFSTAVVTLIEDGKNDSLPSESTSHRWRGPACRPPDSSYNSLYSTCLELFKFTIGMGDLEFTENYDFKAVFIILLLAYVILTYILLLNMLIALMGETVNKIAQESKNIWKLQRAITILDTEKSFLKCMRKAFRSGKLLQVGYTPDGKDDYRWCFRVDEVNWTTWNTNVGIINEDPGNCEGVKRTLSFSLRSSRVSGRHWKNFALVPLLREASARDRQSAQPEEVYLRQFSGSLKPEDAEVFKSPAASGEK
#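 Fluo-8 calcium influx in TRPV1-expressing cells, kinetic read (ex 480/em 520 nm). Compound added and read 3 min for agonist activity, followed by capsaicin at EC20 final and 2 min further read for enhancement.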
# D1 antag = Antagonist of Human D 1 Dopamine Receptor: qHTS; 360,000 compounds, 3.2% hits; activity change, negative = inhibition, % at 10 µM; D(1A) dopamine receptor (Homo sapiens), P21728; HEK293 TREx D1 cells, calcium flux, dopamine EC80; hits give low values; AID 504652, 2011; in the data active = activity change below about -30%; also: % is scaled to controls: 0 for no effect and ±100 for the full control effect
#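 Compound effects on dopamine-evoked calcium signalling were measured in tetracycline-induced HEK293 Trex D1 cells. Dopamine at EC80 followed a 180 s compound pre-read, and fluorescence was tracked kinetically for 180 s more.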
# TRPV1 potentiator = HTS Assay for Compounds that Act as Potentiators of the Vanilloid Receptor 1; Transient receptor potential cation channel subfamily V member 1 (Homo sapiens), Q8NER1; potentiation, % at 8.33 µM; TRPV1-expressing cells, Fluo-8 calcium influx, capsaicin EC20 potentiation; AID 540277, 2011; 320,000 compounds, 0.02% hits; in the data active = potentiation above about 80%; inconclusive = between about 30% and that limit; also: 0% is about no effect
#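 Cells expressing TRPV1 were dye-loaded with Fluo-8 and read kinetically: 10 s baseline, 3 min after compound (agonist portion), then 2 min after EC20 capsaicin (allosteric enhancer portion). Calcium-bound dye fluorescence at 480/520 nm.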
# D1 PAM = Potentiators of Human D1 Dopamine Receptor: qHTS | HEK293 TREx D1 cells, calcium flux, dopamine EC20 potentiation | potentiation, % at 10 µM | 360,000 compounds, 0.036% hits; in the data active = potentiation above about 30%; also: 0% is about no effect
# D1 ag = Allosteric Agonists of the Human D1 Dopamine Receptor: qHTS; D(1A) dopamine receptor (Homo sapiens), P21728; AID 504660, 2011; activation, % at 2 µM; HEK293 T-REx D1 cells, calcium flux, agonist mode; 360,000 compounds, 1% hits; in the data active = activation above about 30%; also: 0% is about no effect
#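 Agonism was scored from calcium flux recorded over 180 s (1 read/s) after pintool compound addition, following a 10-cycle baseline. Cells were inducible force-coupled HEK293 TREx D1, plated overnight at 30 C and loaded with no-wash calcium dye.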
# Active calls of the source: *; ? = inconclusive; / = not tested or not shown. A selection: hits, their analogues and other compounds. The true share with any hit is near 4.2%.
SMILES,TRPV1 ag,D1 antag,TRPV1 potentiator,D1 PAM,D1 ag
Cc1cccc(Cn2c(NCCO)nc3c2c(=O)n(C)c(=O)n3C)c1,/,1,/,-1,1
COc1ccc(C)cc1NC(=O)COC(=O)Cc1ccc(-c2ccccc2)cc1,1,-36*,8,0,15
COc1ccc(CCNc2ccc(S(=O)(=O)N3CCN(C)CC3)cc2[N+](=O)[O-])cc1,4,-32*,6,-3,11
COc1ccc(-n2c(=O)c3sc4ccccc4c3n(CC(=O)NCc3ccccc3)c2=O)cc1,/,11,/,3,2
O=C(NC1CCCCC1)c1cc(Nc2cccc(C(F)(F)F)c2)nc2ccccc12,/,-12,/,-8,3
COc1cc(OC)c2c(-c3ccccc3)cc(=O)oc2c1C(CC(=O)N1CCOCC1)c1ccc2c(c1)OCO2 (stereo not given),3,-60*,-15,-5,5
Cc1cc(NC(=O)COC(=O)CCS(=O)(=O)c2ccc(Cl)cc2)no1,0,9,-2,-1,1
C=CCn1c(=O)/c(=C\c2ccccn2)s/c1=C(/C#N)C(=O)NCC1CCCO1 (stereo not given),30,-28,-18,-5,151*
Cc1ccc2nc(Cl)c3cc(C(=O)NC4CCC(C)CC4)sc3c2c1 (stereo not given),/,3,/,2,0
O=C(Cn1cc(CNC(=O)c2ccccc2)nn1)Nc1cc(C(F)(F)F)ccc1Cl,/,-2,/,1,-1
CCOC(=O)c1c(C)n(-c2ccccc2)c2ccc(O)cc12,-9,-70*,10,-6,4
COC(=O)C(NS(=O)(=O)c1ccc(C)cc1)c1ccccc1 (stereo not given),9,-24,-9,-8,3
COC(=O)c1ccc(S(=O)(=O)N(Cc2ccccc2)Cc2ccccc2)n1C,4,-40*,8,-4,11
Cc1ccc(NC(=O)CSc2nc3nc(C)c(Cc4ccccc4)c(C)n3n2)cc1,/,16,/,0,2
CC(C)c1nn2c(=O)cc(COC(=O)c3ccccc3NC(=O)c3cccc(Cl)c3)nc2s1,/,5,/,0,-2
COCCNC(=O)CSc1nc2cc3c(cc2c(=O)n1Cc1ccc(C(=O)NCCc2ccc(OC)c(OC)c2)cc1)OCO3,/,-6,/,-1,1
NCCOc1ccc(C23CC4CC(CC(C4)C2)C3)cc1,19,56,0,36*,127*
CC(C)Cn1c(=O)c2ccccc2n2c(CCC(=O)N3CCN(c4ccccc4F)CC3)nnc12,/,-13,/,-6,3
CC(=O)Oc1ccc(-c2cccc(C(=O)OCC(=O)N(C)c3ccccc3)c2)cc1,13,-84*,9,-4,5
COc1ccc(/C=C/C(=O)Nc2cc(C)nn2-c2nc3ccccc3[nH]2)cc1,?,-41*,-5,-10,4
CCOC(=O)[C@H]1[C@H]2COc3ccc(Cl)cc3[C@@H]2N2C(=O)c3cc(Cl)ccc3NC(=O)[C@@]12C,?,15,11,6,6
CCCCNc1ccc2c3c(cccc13)C(=O)N(CCCC)C2=O,92*,-71*,-5,4,700*
CSc1ccccc1NC(=O)Nc1ccc(F)c(Cl)c1,12,-32*,-11,-4,9
COc1cc(/C=C(\C#N)c2[nH]nc(N)c2C#N)cc(OC)c1O,13,5,-18,3,36*
Cc1nc2nc(SCC(=O)Nc3cccc(Cl)c3)nn2c(C)c1Cc1ccccc1,/,-2,/,-3,5
SMILES,TRPV1 ag,D1 antag,TRPV1 potentiator,D1 PAM,D1 ag
Cc1ccccc1NS(=O)(=O)c1ccc2[nH]cc(C(=O)NCCc3ccccc3)c(=O)c2c1,0,10,16,-1,6
COc1cc(C2CC(=O)c3cnc(NC(=O)COc4ccccc4)nc3C2)cc(OC)c1OC (stereo not given),0,-30*,17,-3,2
COc1ccccc1NC(=O)CSc1nc2c(oc3ccccc32)c(=O)n1-c1ccccc1F,/,8,/,2,5
CC(C)NC(=O)c1ccc(-n2c(-c3ccccc3)cc3c2CCCCC3)cc1,/,-8,/,-4,1
Cc1cccc(N(C)C(=O)CCS(=O)(=O)c2ccc3c(c2)oc(=O)n3C)c1,/,-5,/,-3,2
Cc1cccc(-n2c(=O)[nH]c3c(C(N)=O)nc(CC(C)C)nc32)c1,-2,-36*,?,-9,2
Nn1c(SCC(=O)Nc2ccc3c(c2)OCCO3)nnc1-c1ccccn1,2,-36*,24,-4,1
Cc1cccc(C(=O)Nc2cccc(C(=O)N/N=C/c3cccc(C)n3)c2)c1,-2,-14,3,-3,0
CCCCN1C(C(=O)c2ccccc2)=C(OC(C)=O)c2ccccc2S1(=O)=O,/,9,/,3,3
CCOC(=O)/C(C#N)=C(C)/C=C1\Sc2ccccc2N1CC,12,10,5,-6,45*
COc1ccc(C(=O)N2CC(=O)Nc3ccc(C)cc3C2c2ccc(F)cc2)c(OC)c1 (stereo not given),/,11,/,-1,0
Cc1ccc(CN2CCc3nc(SCC(=O)Nc4cccc(C)c4C)[nH]c(=O)c3C2)cc1,/,-9,/,-3,2
Cc1ccc(Cn2c(CN3CCC(C(=O)NCCc4ccccc4)CC3)cc3ccccc32)cc1,/,9,/,-3,43*
O=S(=O)(c1ccc(Oc2ccc(Br)cc2)cc1)N1CCOCC1,8,-32*,3,-6,15
Cc1coc2c1c(C)cc1oc(=O)c(CC(=O)NCc3ccc(Cl)cc3)c(C)c12,/,-3,/,-1,14
O=C(CSc1nnc(-c2ccc(O)cc2)o1)c1ccc(Br)cc1,/,30,/,-2,39*
C[C@@H](CN1CCC(Cc2ccccc2)CC1)[C@@H](O)c1ccc(O)cc1,1,-33*,-7,-6,7
COc1ccc(S(=O)(=O)Nc2ccc3c(c2)OCCO3)cc1Cl,4,-32*,26,-8,18
N#C/C(=C\c1cc(Br)c(O)c(Br)c1)c1nc2ccccc2c(=O)[nH]1,/,13,/,12,171*
N#C[C@@H]1N(Cc2ccccc2)C(=O)[C@H]2CC3C=CC21O3 (stereo not given in full),4,-32*,-36,-8,2
CCN1/C(=C\C=C(C(C)=O)C(C)=O)Sc2ccccc21,13,12,-5,-4,80*
O=C(Nc1nc(-c2ccccc2)nc2ccccc12)c1ccc(F)cc1,0,-58*,13,-7,2
CCc1nn(CC(=O)NCCc2ccc(OC)cc2OC)c(=O)c2cc3sccc3n12,/,-1,/,-4,0
